# From PubChem
# IDE exosite inh: exo-site inhibitors of human insulin-degrading enzyme; P14735; purified IDE, FL-6b probe fluorescence polarization; active compounds read low; z-score at 20 µM; actives 6.3% (n = 17,000); AID 1259349;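 active = z-score of -3 or lower, meaning strong loss of probe binding signal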;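 note: His-tagged human IDE residues 42-1019 made in E. coli with 30 nM FL-6b probe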
# A number is an active result; – = inactive. The full list was thinned out, with hits kept by preference.
SMILES,IDE exosite inh
CN(C[C@H]1[C@H](c2ccccc2)[C@@H](CO)N1CC1CC1)C(=O)c1ccccc1,–
CCCC#Cc1ccc([C@@H]2[C@H]3CN(C(=O)NCCC)CC(=O)N3[C@H]2CO)cc1,–
Cn1cnc(S(=O)(=O)N2CCCCN3[C@H](CO)[C@H](c4ccc(-c5ccc(F)cc5)cc4)[C@@H]3C2)c1,–
CC(C)CC#Cc1ccc([C@H]2[C@H]3CN(C(=O)c4ccc5c(c4)OCO5)CC(=O)N3[C@H]2CO)cc1,–
COc1ccccc1C#Cc1ccc([C@H]2[C@H](CO)N3CCCCN(CCC(F)(F)F)C[C@@H]23)cc1,-6.1
Cn1cnc(S(=O)(=O)N2CCCCN3[C@@H](CO)[C@H](c4ccc(-c5ccccc5)cc4)[C@@H]3C2)c1,–
CO[C@H]1CN(C)C(=O)c2ccc(NC(C)=O)cc2OC[C@@H](C)N(C(=O)c2cnccn2)C[C@H]1C,–
Cc1noc(C)c1NC(=O)N(C)C[C@@H]1Oc2cc(C#CCN(C)C)ccc2S(=O)(=O)N([C@H](C)CO)C[C@@H]1C,–
CN(C)C(=O)c1cccc(-c2ccc([C@@H]3[C@@H](C#N)N(C(=O)C4CCC4)[C@@H]3CO)cc2)c1,-4.2
O=C(Nc1ccccc1)N1CC(=O)N2[C@H](CO)[C@H](c3ccc(C#CC4CCCCC4)cc3)[C@@H]2C1,–
N#C[C@H]1[C@@H](c2ccccc2-c2ccccc2F)[C@H](CO)N1C(=O)C1CCOCC1,–
Cc1ccccc1-c1ccc([C@@H]2[C@@H](CO)N3CCCCN(S(C)(=O)=O)C[C@@H]23)cc1,-18
CC(C)NC(=O)N1CCCCN2[C@H](CO)[C@@H](c3ccc(C#Cc4ccccc4F)cc3)[C@@H]2C1,–
OC[C@H]1[C@H](c2ccc(-c3ccccc3)cc2)[C@@H]2CN(Cc3cncnc3)CCCCN12,–
C/C=C/c1ccc([C@@H]2[C@@H](CO)N3C(=O)CN(C(=O)Cc4cccnc4)C[C@@H]23)cc1,–
COc1ccc(C#Cc2ccc([C@H]3[C@@H](CO)N4CCCCN(C(=O)Nc5ccccc5F)C[C@@H]34)cc2)cc1,–
CCC(=O)N1CC(=O)N2[C@@H](CO)[C@H](c3ccc(C#Cc4cccc(OC)c4)cc3)[C@@H]2C1,-9.1
Cc1ccccc1S(=O)(=O)N1CCCCN2[C@H](C1)[C@H](c1ccc(-c3cccnc3)cc1)[C@@H]2CO,–
C/C=C/c1ccc([C@H]2[C@@H](CO)N3C(=O)CN(C(=O)Cc4cccnc4)C[C@@H]23)cc1,–
OC[C@@H]1[C@H](c2ccc(C#Cc3ccccc3)cc2)[C@H]2CN(CC3CCOCC3)CCCCN12,-4.38
CCCC#Cc1ccc([C@@H]2[C@@H](CO)N3C(=O)CN(C(=O)CN4CCOCC4)C[C@H]23)cc1,–
CCCNC(=O)N1CC(=O)N2[C@H](CO)[C@H](c3ccc(C#Cc4cccc(F)c4)cc3)[C@H]2C1,–
Cc1ccc(-c2ccc([C@@H]3[C@H]4CN(C(=O)CN5CCOCC5)CC(=O)N4[C@H]3CO)cc2)cc1,–
OC[C@H]1[C@@H](c2ccc(C3=CCCC3)cc2)[C@@H]2CN(Cc3ccncc3)CCCCN12,–
CCS(=O)(=O)N1CC(=O)N2[C@H](CO)[C@H](c3ccc(-c4ccccc4)cc3)[C@@H]2C1,–
SMILES,IDE exosite inh
N#C[C@@H]1[C@@H](c2ccccc2-c2ccc(F)cc2)[C@@H](CO)N1c1ncc(-c2ccccc2)s1,–
O=C(C[C@H]1CC[C@@H]2[C@H](COC[C@@H](O)CN2C(=O)Nc2cccc(F)c2)O1)NCCCN1CCOCC1,–
CC(C)CC#Cc1ccc([C@@H]2[C@@H](CO)N3C(=O)CN(S(C)(=O)=O)C[C@@H]23)cc1,–
O=C1CN(S(=O)(=O)c2ccccc2)C[C@@H]2[C@H](c3ccc(C#CCc4ccccc4)cc3)[C@@H](CO)N12,–
O=C(Nc1ccc(F)cc1)N1CC(=O)N2[C@H](CO)[C@H](c3ccc(-c4ccccc4)cc3)[C@@H]2C1,–
C[C@@H]1CN([C@@H](C)CO)C(=O)Cc2cc(NC(=O)Nc3ccc(F)cc3)ccc2O[C@H]1CN(C)S(C)(=O)=O,–
N#C[C@H]1[C@H](c2ccc(-c3ccc(F)cc3)cc2)[C@H](CO)N1c1nc(-c2ccccc2)cs1,–
O=C(c1cnccn1)N1CC(=O)N2[C@H](C1)[C@@H](c1ccc(C#CCc3ccccc3)cc1)[C@@H]2CO,–
O=C(Nc1cccc(F)c1)N1CCCCN2[C@H](CO)[C@@H](c3ccc(-c4ccccc4F)cc3)[C@H]2C1,–
O=C(C[C@H]1CC[C@H](NC(=O)Nc2ccc(C(F)(F)F)cc2)[C@H](CO)O1)NCc1cccc(F)c1,–
O=C(Nc1ccccc1)N1CC(=O)N2[C@@H](CO)[C@H](c3ccc(-c4ccc(F)cc4)cc3)[C@@H]2C1,–
Cn1cnc(S(=O)(=O)N2CCCCN3[C@H](CO)[C@@H](c4ccc(-c5cccc(F)c5)cc4)[C@H]3C2)c1,–
Cc1cccc(S(=O)(=O)N2CCCCN3[C@H](CO)[C@H](c4ccc(-c5cccnc5)cc4)[C@@H]3C2)c1,–
CS(=O)(=O)N1CC(=O)N2[C@H](C1)[C@H](c1ccc(C#Cc3ccccc3)cc1)[C@@H]2CO,-5.33
CCCC#Cc1cnc2c(c1)C(=O)N([C@H](C)CO)C[C@H](C)[C@H](CN(C)C(=O)Nc1cc(F)ccc1F)O2,–
CCC(=O)N1CC(=O)N2[C@H](CO)[C@@H](c3ccc(C#Cc4cccc(OC)c4)cc3)[C@@H]2C1,-5.16
O=C(Nc1ccc(F)cc1)N1CC(=O)N2[C@@H](CO)[C@H](c3ccc(-c4ccccc4)cc3)[C@@H]2C1,–
CCCC(=O)N1C[C@@H]2[C@H](c3ccccc31)[C@H](CO)N2C(=O)Nc1ccc(F)cc1,–
COc1cccc(C#Cc2ccc([C@@H]3[C@@H](CO)N4C(=O)CN(C(=O)Cc5ccccc5)C[C@@H]34)cc2)c1,–
O=S(=O)(c1ccccc1F)N1CCCCN2[C@@H](CO)[C@@H](c3ccc(-c4cccnc4)cc3)[C@@H]2C1,-13
COc1ccccc1NC(=O)N1CCCCN2[C@H](CO)[C@H](c3ccc(-c4cccc(C)c4)cc3)[C@@H]2C1,–
COc1cccc(NC(=O)N2CC(=O)N3[C@H](C2)[C@@H](c2ccc(C4=CCCC4)cc2)[C@@H]3CO)c1,–
Cc1ccccc1-c1ccc(C2[C@H]3CNC[C@@H]2N3S(=O)(=O)c2cn(C)cn2)cc1 (some centres not stated),-4.9
Cc1cccc(-c2ccc([C@@H]3[C@H](CO)N4CCCCN(CCC(F)(F)F)C[C@@H]34)cc2)c1,–
OC[C@@H]1[C@@H](c2ccc(-c3cccnc3)cc2)[C@H]2CN(CC3CC3)CCCCN12,–
SMILES,IDE exosite inh
CCC(=O)N1CCCCN2[C@H](CO)[C@H](c3ccc(C#Cc4ccccc4F)cc3)[C@H]2C1,–
CCS(=O)(=O)N1CCCCN2[C@H](CO)[C@H](c3ccc(-c4ccccc4)cc3)[C@H]2C1,–
Cn1cnc(S(=O)(=O)N2CCCCN3[C@H](CO)[C@H](c4ccc(-c5ccccc5)cc4)[C@H]3C2)c1,–
O=C(C1CCOCC1)N1CC(=O)N2[C@@H](CO)[C@@H](c3ccc(Br)cc3)[C@@H]2C1,–
COc1cccc(C#Cc2ccc([C@H]3[C@@H](CO)N4C(=O)CN(S(=O)(=O)c5ccccc5C)C[C@H]34)cc2)c1,–
Cc1cccc(-c2ccc([C@@H]3[C@H](CO)N4CCCCN(C(=O)c5ccncc5)C[C@@H]34)cc2)c1,-11.9
CNC[C@H]1OCCCC[C@H](C)Oc2ccc(NC(=O)Nc3ccc(OC)cc3)cc2C(=O)N([C@H](C)CO)C[C@@H]1C,–
CO[C@H]1CN(C)C(=O)c2cc(NC(=O)C3CCOCC3)ccc2OC[C@H](C)NC[C@H]1C,–
C[C@H]1CC(=O)N[C@H](c2ccccc2)C/C=C\C[C@H](c2ccc3c(c2)OCO3)NC1=O,–
